Source: PubChem BioAssay (NCATS)
Records with an inconclusive call do not appear. Activity calls are given as the source filed them. Calls follow the shape of the dose curve; as a rule, active = well fitted inhibition curve with a large enough effect; inconclusive = small, poorly fitted or top-dose-only effect; inactive = no such curve, though single readings can be large or run the other way.
Potency is read from the fitted curve at half-maximal effect.

Assay: qHTS Screen of the MIPE 4.0 Collection Against Ewings Sarcoma (TC71) (AID 1259253); also: nearly all actives have a fitted effect of over 40% in size;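 as to viability (% of DMSO): 100% = DMSO-treated cells and 0% = medium-only wells without cells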
Settings: TC71 Ewing sarcoma viability, CellTiter-Glo, 48 h; series mostly up to 45.8 µM; viability (% of DMSO): at the top concentration
From the text: There is a large unmet medical need for treatments for Ewing sarcoma, a pediatric sarcoma. We sought to identify compounds that inhibited Ewing sarcoma cells in vitro with the goal to then test promising drugs in two drug combinations in vitro to look for synergistic drug combinations. Promising combinations would then proceed to additional validation, including in vivo testing.
Using the NCATS developed oncology compound library called the Mechanism of Interrogation Plate (MIPE), four Ewing sarcoma cell lines were evaluated (TC32, TC71, RDES, EW8). Compounds, in a 12-point titration series, were incubated with cells for 48 hours and the read out was cell viability (CellTiter-Glo from Promega). These initial experiments were used to select appropriate concentrations of each single agent for subsequent two-drug matrix combinations such that the concentrations in the matrices would span both activity and non-activity.
Cells, in the log phase of growth, were seeded in 5 uL of RPMI plus 5% FBS, […] L-glutamine, 100 U/ml penicillin and 100 ug/ml streptomycin into 1536-well solid-bottom white tissue culture treated Greiner Bio One Plates (789173-F) using a MultiDrop Combi (Thermofisher Scientific) dispenser and a small sterile cassette. One column was media alone to be used as a :"no cells" control. The plates were then covered with sterilized stainless steel gasketed lids from Kalypsys. After allowing cells to attach for 4 hours, 23 nL of test compound or control (negative control DMSO and positive control 9.2 uM Bortezomib-final) were added from a 1536-well polypropylene compound source plate to each well using a 1536 head pin tool from Kalypsys. Cells were then incubated for 48 hours at 37C, 95% relative humidity and 5% CO2. After 48 hours, plates were removed from the incubator and 3 uL of CellTiter-Glo (Promega) was added using an Aurora Flying Reagent Dispenser Bioraptor. Plates were incubated at room temperature for 10 minutes prior to reading the luminescence on the Viewlux (PerkinElmer). The relative luciferase units are used to calculate the percent activity using the activity of DMSO in the cells and no cells columns for normalization of no inhibition and full inhibition respectively.
For COc1ccc2c(c[n+](C)c3c4cc5c(cc4ccc23)OCO5)c1OC, the Potency was 9.35 µM (active). With CC[C@@H](C(N)=O)N1CCCC1=O the “viability (% of DMSO)” value was 122% (inactive). For CC(O)=C(C#N)C(=O)Nc1cc(Br)ccc1Br, the Potency was 23.5 µM (active). For O=S(=O)(F)Cc1ccccc1, the “viability (% of DMSO)” value was 104% (inactive). In the case of CC1=NN=C(c2ccc(N)cc2)c2cc3c(cc2C1)OCO3, the “viability (% of DMSO)” value is reported as 126% (inactive). For O=C(O)CNC(=O)c1c(O)c2ccccc2n(Cc2ccccc2)c1=O, the Potency was 13.2 µM (active). In the case of C[C@@H]1O[C@@H](O[C@@H]2C=C3CC[C@@H]4[C@@H](CC[C@]5(C)[C@H](c6ccc(=O)oc6)CC[C@@]45O)[C@@]3(C)CC2)[C@H](O)[C@H](O)[C@H]1O, the Potency is reported as 0.0187 µM (active). With CO[C@H]1CCC(O[C@H]2C[C@H]([C@]3(C)CC[C@]4(C[C@H](O)[C@@H](C)[C@@H]([C@@H](C)C=C(C)C(=O)[C@H](C)C[C@H](C)C(=O)O)O4)O3)O[C@]3(O[C@@H]([C@H]4O[C@@](O)(CO)[C@H](C)C[C@H]4C)C[C@H]3C)[C@H]2C)O[C@H]1C (stereo not given in full) the Potency was 0.332 µM (active). With Cc1c(N)nc([C@H](CC(N)=O)NC[C@@H](N)C(N)=O)nc1C(=O)N[C@H](C(=O)N[C@@H](C)[C@H](O)[C@@H](C)C(=O)N[C@@H](C(=O)NCCc1nc(-c2nc(C(=O)NCCC[S+](C)C)cs2)cs1)[C@@H](C)O)C(O[C@H]1O[C@H](CO)[C@H](O)[C@@H](O)[C@@H]1O[C@H]1O[C@H](CO)[C@@H](O)[C@H](OC(N)=O)[C@H]1O)c1cnc[nH]1 (stereo not given in full) the Potency was 0.526 µM (active). For CN(C)[C@@H]1C(=O)C(C(N)=O)=C(O)[C@@]2(O)C(=O)C3=C(O)c4c(O)cccc4[C@@](C)(O)[C@H]3[C@H](O)[C@@H]12, the “viability (% of DMSO)” value was 126% (inactive). In the case of C[C@]12CC[C@H]3[C@@H](CCC4=CC(=O)CC[C@@]43C)[C@H]1CC[C@H]2O, the “viability (% of DMSO)” value is reported as 107% (inactive). For COCC1(CO)C(=O)C2CCN1CC2 (stereo not given), the Potency was 2.35 µM (active). With CCOP(=O)(OCC)C(C)NC(=O)N(CCCl)N=O (stereo not given) the “viability (% of DMSO)” value was 133% (inactive). For CC[C@@]1(O)C(=O)OCc2c1cc1n(c2=O)Cc2cc3ccccc3nc2-1, the Potency was 0.0093 µM (active). With C[C@@]12OC(=O)[C@]1([C@@H](O)[C@@H]1C=CCCC1)NC(=O)[C@H]2CCCl the Potency was 0.0296 µM (active). With CC[C@@H]1[C@@H](C)O[C@@](O)([C@@H](C)[C@H](O)[C@H](C)[C@H]2OC(=O)C=CC=C[C@@H](C)[C@@H]([C@@H](C)[C@@H](O)[C@H](C)[C@@]3(O)C[C@H](O[C@H]4C[C@H](O)[C@H](O)[C@H](C)O4)[C@H](CC)[C@@H](C)O3)OC(=O)C=CC=C[C@@H]2C)C[C@H]1O[C@H]1C[C@H](O)[C@H](O)[C@H](C)O1 the Potency was 0.59 µM (active). In the case of N#C[C@H](O[C@@H]1O[C@H](CO[C@@H]2O[C@H](CO)[C@H](O)[C@H](O)[C@H]2O)[C@H](O)[C@H](O)[C@H]1O)c1ccccc1, the Potency is reported as 20.9 µM (active). With C=C[C@@H]1CN2CCC1C[C@H]2[C@H](O)c1ccnc2ccccc12 (stereo not given in full) the Potency was 20.9 µM (active). With Cc1nc(-c2ccc(-c3ccc(C(=O)N4CCc5cc6c(cc54)C4(CCN(C)CC4)CO6)cc3)c(C)c2)no1 the “viability (% of DMSO)” value was 132% (inactive). In the case of CC(C)(O)C=CC(=O)[C@](C)(O)[C@H]1[C@H](O)C[C@]2(C)[C@@H]3CC=C4[C@@H](C=C(O)C(=O)C4(C)C)[C@]3(C)C(=O)C[C@@]12C, the Potency is reported as 0.209 µM (active). In the case of CCN1C[C@]2(OC(=O)c3ccccc3NC(C)=O)CC[C@H](OC)[C@@]34[C@H]5CC6[C@@H](OC)C[C@](O)(C(C[C@@H]23)[C@@H]14)[C@@]5(O)[C@@H]6OC, the “viability (% of DMSO)” value is reported as 121% (inactive). In the case of C[C@]12CC[C@H](O)CC1=CC[C@H]1[C@H]3CCC(=O)[C@@]3(C)CC[C@@H]12, the Potency is reported as 18.7 µM (active). For Cc1ccccc1-n1c(Cn2ncc3c(N)ncnc32)nc2cccc(C)c2c1=O, the Potency was 16.6 µM (active). For c1ccc2c(CN3CCNCC3)cccc2c1, the “viability (% of DMSO)” value was 107% (inactive). For CCOC(=O)c1cncn1[C@H](C)c1ccccc1, the “viability (% of DMSO)” value was 128% (inactive). In the case of C#C[C@]1(O)C=C[C@@H]2[C@@H]3CCC4=CC(=O)CC[C@@H]4[C@H]3CC[C@@]21CC, the “viability (% of DMSO)” value is reported as 105% (inactive). For Oc1ccc2c3c1O[C@H]1c4[nH]c5c(c4C[C@@]4(O)[C@@H](C2)N(CC2CC2)CC[C@]314)C[C@@]1(O)[C@H]2Cc3ccc(O)c4c3[C@@]1(CCN2CC1CC1)[C@H]5O4, the “viability (% of DMSO)” value was 120% (inactive). With O=c1[nH]c2ccccc2n1C1CCN(Cc2ccc(-c3[nH]c4cc5ncnc5cc4nc3-c3ccccc3)cc2)CC1 the Potency was 20.9 µM (active). For CCOC(=O)c1c(C(C#N)=CN)c2ccc(Cl)c(Cl)c2n1C, the “viability (% of DMSO)” value was 123% (inactive). In the case of CCNC(=O)CC1N=C(c2ccc(Cl)cc2)c2cc(OC)ccc2-n2c(C)nnc21 (stereo not given), the Potency is reported as 16.6 µM (active). For O=C(N[C@H]1CN2CCC1CC2)c1ccc(Cl)cc1, the Potency was 18.7 µM (active). For C[C@]12CC[C@@H]3[C@@H](CCC4=CC(=O)CC[C@@H]43)[C@@H]1CC[C@@H]2OC(=O)CCc1ccccc1, the Potency was 9.35 µM (active). With CCc1c(C(=O)C(N)=O)c2c(OCC(=O)O)cccc2n1Cc1ccccc1 the Potency was 20.9 µM (active). With CC(=Cc1csc(C)n1)[C@@H]1C[C@H]2O[C@]2(C)CCC[C@H](C)[C@@H](O)[C@@H](C)C(=O)C(C)(C)[C@@H](O)CC(=O)O1 the “viability (% of DMSO)” value was 44.5% (inactive). In the case of Cc1c(C(=O)Nc2cccc(C(F)(F)F)c2)cc(-c2ccccc2)n1CCCN1CCOCC1, the Potency is reported as 6.62 µM (active). For COc1cc([C@@H]2c3cc4c(cc3[C@@H](O)C3COC(=O)C32)OCO4)cc(OC)c1O (stereo not given in full), the Potency was 0.0418 µM (active). With C=CCON=C(C[C@H]1O[C@@H]2O[C@]3(C)CC[C@@H]4[C@H](C)CC[C@@H]([C@H]1C)[C@@]24OO3)[C@H]1O[C@@H]2O[C@]3(C)CC[C@H]4[C@H](C)CC[C@@H]([C@@H]1C)[C@@]24OO3 the Potency was 0.418 µM (active). In the case of CC(=O)O[C@@]12CO[C@H]1C[C@H](O)[C@@]1(C)C(=O)[C@H](O)C3=C(C)[C@@H](O)C[C@@](O)([C@@H](OC(=O)c4ccccc4)[C@@H]21)C3(C)C, the Potency is reported as 23.5 µM (active). In the case of C[C@H]([C@H](O)CCC(C)(C)O)[C@H]1CC[C@@]2(O)C3=CC(=O)[C@@H]4C[C@@H](O)[C@@H](O)C[C@]4(C)[C@@H]3CC[C@]12C, the “viability (% of DMSO)” value is reported as 128% (inactive). With C[C@@H]1CC[C@@]2(OC1)O[C@H]1C[C@H]3[C@@H]4CC=C5C[C@@H](O[C@@H]6O[C@H](CO)[C@@H](O[C@@H]7O[C@@H](C)[C@H](O)[C@@H](O)[C@@H]7O)[C@H](O)[C@@H]6O[C@@H]6O[C@@H](C)[C@H](O)[C@@H](O)[C@@H]6O)CC[C@]5(C)[C@@H]4CC[C@]3(C)[C@@H]1[C@H]2C the Potency was 3.72 µM (active).
